Results from PubChem BioAssay (EPA / NIEHS).
Active and inactive are the calls of the source. Rule for the calls: active = hit-call score of the fitted dose curve at least 0.9, where 1 is the maximum; inactive = score below 0.9.

Legend:
[1] = ATG_PBREM_CIS: Attagene CIS-FACTORIAL HepG2 Assay for human Phenobarbital-responsive Enhancer Module (PBREM) (AID 2282955); settings: HepG2 PBREM cis-reporter, Attagene multiplexed transcription; actives raise or lower the signal
In short: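 Transfected liver-derived HepG2 cells exposed 24 h; PBREM reporter transcript quantified via RT-PCR and capillary electrophoresis, with activity in either direction referenced to DMSO.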

[2] = target: Paired box protein Pax-6 (Homo sapiens) (UniProt P26367); assay: ATG_Pax6_CIS: Attagene CIS-FACTORIAL HepG2 Assay for human Paired Box 6 (PAX6) (AID 2282956); settings: HepG2 CIS-FACTORIAL PAX6 reporter transcription, RNA readout; actives raise or lower the signal
In short: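 Readout: reporter transcript fluorescence after RT-PCR and capillary electrophoresis. Cells: HepG2, transiently transfected with cis-regulated MRTUs. Exposure 24 h. Gain or loss of signal fitted bidirectionally relative to DMSO.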

[3] = ATG_PXRE_CIS: Attagene CIS-FACTORIAL HepG2 Assay for human Pregnane X Receptor Element (PXRE) (AID 2282957); settings: HepG2 Attagene CIS-FACTORIAL PXRE reporter, mRNA; actives raise or lower the signal
In short: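 Using HepG2 transfected with multiple reporter transcription units, endogenous factor-driven transcription was scored as reporter mRNA after 24 h exposure.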

[4] = ATG_PPRE_CIS: Attagene CIS-FACTORIAL HepG2 Assay for human Peroxisome Proliferator-activated Response Element (PPRE) (AID 2282958); settings: HepG2 PPRE cis-element reporter, Attagene transcription factor profiling; actives raise or lower the signal
In short: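 Measured endpoint: PPRE-controlled reporter mRNA, detected by RT-PCR and capillary electrophoresis fluorescence, from transiently transfected HepG2 cells 24 h after dosing. Curves fitted in both directions using DMSO baseline.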

[5] = ATG_RORE_CIS: Attagene CIS-FACTORIAL HepG2 Assay for human RAR-related Orphan Receptor Element (RORE) (AID 2282959); settings: HepG2 Attagene cis-factorial RORE reporter, mRNA; actives raise or lower the signal
In short: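 Transiently transfected HepG2 reporter cells were treated 24 h. Reporter transcripts were detected by RT-PCR and capillary electrophoresis, with bidirectional fitting against DMSO.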

[6] = ATG_Sox_CIS: Attagene CIS-FACTORIAL HepG2 Assay for human SRY-box transcription factor (SOX) (AID 2282960); settings: HepG2 Attagene cis-factorial SOX reporter, mRNA; actives raise or lower the signal
In short: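 Gain- or loss-of-signal endpoint, fitted bidirectionally with DMSO as negative control. Based on reporter mRNA from transfected HepG2 cells harvested 24 h post-treatment and quantified via RT-PCR and capillary electrophoresis.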

[7] = target: Transcription factor Sp1 (Homo sapiens) (UniProt P08047); assay: ATG_Sp1_CIS: Attagene CIS-FACTORIAL HepG2 Assay for human Specificity Protein 1 (Sp1) (AID 2282961); settings: HepG2 Sp1 cis-reporter transcription, actives raise or lower the signal
In short: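 Endpoint reflects endogenous Sp1 transcriptional activity, not an exogenous fusion protein: HepG2 cells with transfected cis-regulated reporters, 24 h dosing, RT-PCR/capillary electrophoresis mRNA read-out, DMSO-normalised bidirectional fit.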

[8] = ATG_SREBP_CIS: Attagene CIS-FACTORIAL HepG2 Assay for human Sterol Regulatory Element Binding (SREBP) (AID 2282962); settings: HepG2 Attagene cis-factorial SREBP reporter, mRNA; actives raise or lower the signal
In short: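 Readout: fluorescent reporter-transcript peaks resolved by capillary electrophoresis after RT-PCR. Cells were human HepG2 carrying transfected cis-promoter reporter constructs, dosed for 24 h. Gain or loss of signal was fitted against DMSO controls.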

[9] = target: Signal transducer and activator of transcription 3 (Homo sapiens) (UniProt P40763); assay: ATG_STAT3_CIS: Attagene CIS-FACTORIAL HepG2 Assay for human Signal Transducer and Activator of Transcription 3 (STAT3) (AID 2282963); settings: HepG2, Attagene cis-factorial STAT3 reporter transcription; actives raise or lower the signal
In short: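 Uses human liver HepG2 transiently carrying cis-regulated reporter transcription units. Following 24 h dosing, reporter mRNA induction was detected by RT-PCR and capillary electrophoresis, analysed bidirectionally versus DMSO.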

[10] = ATG_TA_CIS: Attagene CIS-FACTORIAL HepG2 Assay for human TA Basal Promoter (AID 2282964); settings: HepG2 Attagene CIS-factorial TA basal promoter reporter; actives raise or lower the signal
In short: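 Background internal-marker endpoint from a 52-component HepG2 cis-reporter panel. Cells treated 24 h; reporter transcripts quantified via RT-PCR and CE fluorescence against DMSO baseline.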

Measured: AC50

Transcription factor Sp1 (Homo sapiens), sequence (P08047 whole entry, looked up, the tested form may be a part): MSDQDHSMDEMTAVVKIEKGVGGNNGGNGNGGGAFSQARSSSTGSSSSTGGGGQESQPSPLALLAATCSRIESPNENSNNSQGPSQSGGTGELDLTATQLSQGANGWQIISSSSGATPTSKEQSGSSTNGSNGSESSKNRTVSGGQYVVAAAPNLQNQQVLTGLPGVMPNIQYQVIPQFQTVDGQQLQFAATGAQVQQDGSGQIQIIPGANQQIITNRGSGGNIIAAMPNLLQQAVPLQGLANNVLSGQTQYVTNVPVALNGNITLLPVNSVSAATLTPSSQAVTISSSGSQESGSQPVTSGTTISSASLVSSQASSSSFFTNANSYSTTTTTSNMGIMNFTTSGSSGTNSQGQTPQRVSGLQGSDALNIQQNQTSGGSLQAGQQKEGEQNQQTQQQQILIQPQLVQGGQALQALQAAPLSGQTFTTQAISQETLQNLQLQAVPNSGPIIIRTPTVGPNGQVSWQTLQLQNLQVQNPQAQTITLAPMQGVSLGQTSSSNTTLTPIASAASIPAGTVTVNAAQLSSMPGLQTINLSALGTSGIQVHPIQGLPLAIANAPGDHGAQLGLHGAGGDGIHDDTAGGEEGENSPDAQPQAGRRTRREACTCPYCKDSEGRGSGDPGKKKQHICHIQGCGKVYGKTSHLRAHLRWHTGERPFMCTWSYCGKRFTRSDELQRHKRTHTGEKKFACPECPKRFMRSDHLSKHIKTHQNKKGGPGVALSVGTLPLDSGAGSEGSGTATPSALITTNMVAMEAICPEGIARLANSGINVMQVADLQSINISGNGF
Paired box protein Pax-6 (Homo sapiens), sequence (P26367 whole entry, looked up): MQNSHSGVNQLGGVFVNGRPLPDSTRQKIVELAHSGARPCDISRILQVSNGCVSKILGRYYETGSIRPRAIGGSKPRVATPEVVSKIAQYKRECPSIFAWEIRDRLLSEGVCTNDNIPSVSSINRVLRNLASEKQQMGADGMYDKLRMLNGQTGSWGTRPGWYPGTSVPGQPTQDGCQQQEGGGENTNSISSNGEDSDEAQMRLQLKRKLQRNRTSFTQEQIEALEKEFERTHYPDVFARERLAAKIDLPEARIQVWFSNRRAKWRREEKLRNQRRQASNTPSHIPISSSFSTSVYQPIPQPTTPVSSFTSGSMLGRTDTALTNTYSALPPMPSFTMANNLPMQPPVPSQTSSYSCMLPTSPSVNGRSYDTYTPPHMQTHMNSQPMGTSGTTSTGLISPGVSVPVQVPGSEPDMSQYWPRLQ
Signal transducer and activator of transcription 3 (Homo sapiens), sequence (P40763 whole entry, looked up): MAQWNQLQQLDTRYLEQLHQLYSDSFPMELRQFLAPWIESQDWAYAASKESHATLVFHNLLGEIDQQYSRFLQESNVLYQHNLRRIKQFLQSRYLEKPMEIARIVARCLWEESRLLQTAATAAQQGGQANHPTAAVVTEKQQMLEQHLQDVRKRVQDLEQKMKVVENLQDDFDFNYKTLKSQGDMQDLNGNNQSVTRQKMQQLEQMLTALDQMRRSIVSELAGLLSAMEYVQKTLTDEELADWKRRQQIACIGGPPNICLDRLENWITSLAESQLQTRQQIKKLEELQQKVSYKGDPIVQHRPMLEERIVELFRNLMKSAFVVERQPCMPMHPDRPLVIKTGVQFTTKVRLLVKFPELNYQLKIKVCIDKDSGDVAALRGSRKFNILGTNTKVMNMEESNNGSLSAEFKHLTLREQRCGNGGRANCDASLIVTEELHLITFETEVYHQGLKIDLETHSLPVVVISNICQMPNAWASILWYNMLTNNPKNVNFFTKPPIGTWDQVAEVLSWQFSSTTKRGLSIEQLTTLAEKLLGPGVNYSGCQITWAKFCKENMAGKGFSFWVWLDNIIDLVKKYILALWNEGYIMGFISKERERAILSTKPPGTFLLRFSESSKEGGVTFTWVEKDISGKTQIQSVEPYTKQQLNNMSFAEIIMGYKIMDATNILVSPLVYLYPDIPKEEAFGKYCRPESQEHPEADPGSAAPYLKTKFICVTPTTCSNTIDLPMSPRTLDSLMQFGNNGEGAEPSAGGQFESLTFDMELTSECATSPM

CC(C)OC=O
inactive: all assays above

CCn1c2ccccc2c2ccccc21
active: [3] 26.2 µM | [7] 167 µM | [8] 153 µM
inactive: all other assays above

CCCCCCCC/C=C\CCCCCCCC(=O)N(C)CC(=O)O
active: [3] 16 µM | [4] 3.73 µM | [8] 11.1 µM
inactive: all other assays above

CCOCOCC
inactive: all assays above

C=CC(=O)OCC(F)(F)C(F)(F)C(F)(F)COC(=O)C=C
active: [2] 50 µM | [6] 29.1 µM | [7] 26.4 µM
inactive: all other assays above

CNS(=O)(=O)C(F)(F)C(F)(F)C(F)(F)C(F)(F)C(F)(F)C(F)(F)C(F)(F)C(F)(F)F
active: [3] 10.4 µM
inactive: all other assays above

NCC(F)(F)C(F)(F)C(F)(F)C(F)(F)C(F)(F)C(F)(F)F
inactive: all assays above

O=S(=O)(O)c1ccc(Cl)cc1
inactive: all assays above

CC1=CC2C3C=CC(C3)C2C1C (stereo not drawn)
active: [3] 1.59 µM
inactive: all other assays above

O=C=Nc1cccc2c(N=C=O)cccc12
active: [3] 1.82 µM
inactive: all other assays above

Nc1cccnc1N
inactive: all assays above

Cc1cnccn1
inactive: all assays above

Nc1cc([N+](=O)[O-])cc(Cl)c1O
active: [3] 5.15 µM
inactive: all other assays above

CCCCOC(=O)C(C)O (stereo not drawn)
inactive: all assays above

O=S(=O)(O)CCC(F)(F)C(F)(F)C(F)(F)C(F)(F)C(F)(F)C(F)(F)C(F)(F)C(F)(F)F
inactive: all assays above

CC1CCCCC1
inactive: all assays above

OCCCC(F)(F)C(F)(F)C(F)(F)C(F)(F)C(F)(F)C(F)(F)C(F)(F)C(F)(F)F
active: [2] 29.9 µM | [4] 20.9 µM
inactive: all other assays above

NC(=O)C(F)(F)C(F)(F)C(F)(F)C(F)F
inactive: all assays above

OCC(O)CC(F)(F)C(F)(F)C(F)(F)C(F)(F)F (stereo not drawn)
inactive: all assays above

OC(O)C(F)(F)C(F)(F)F
inactive: all assays above

F[Si-2](F)(F)(F)(F)F
inactive: all assays above

CN(C(=O)C(F)(F)C(F)(F)C(F)(F)F)[Si](C)(C)C
inactive: all assays above

FC(F)(F)C(F)(F)C(F)(F)C(F)(F)C(F)(F)C(F)(F)CC[Si](Cl)(Cl)Cl
inactive: all assays above

OCCC(O)CO (stereo not drawn)
inactive: all assays above

CCC(C)CO (stereo not drawn)
inactive: all assays above

CO[Si](C)(CCC(F)(F)C(F)(F)C(F)(F)C(F)(F)C(F)(F)C(F)(F)F)OC
inactive: all assays above

CC(C)Nc1ccc(NC(C)C)c2c1C(=O)c1ccccc1C2=O
active: [3] 0.21 µM
inactive: all other assays above

Brc1nc2ccccc2s1
active: [4] 18.1 µM
inactive: all other assays above

NC(=O)C(F)(F)C(F)(F)C(F)(F)C(F)(F)C(F)(F)C(F)(F)C(F)(F)F
inactive: all assays above

CCN=C1C=CC(=C(c2ccc(N(CC)CC)cc2)c2ccc(N(CC)CC)cc2)c2ccccc21
inactive: [4] | [7] | [8] | [9]
active: [1] 0.0478 µM | [2] 1.78 µM | [3] 1.23 µM | [5] 0.068 µM | [6] 0.0762 µM | [10] 1.23 µM

N#Cc1ccccc1O
inactive: all assays above

CCCCCCCCCCCC(=O)Cl
active: [4] 49.9 µM | [8] 41.2 µM
inactive: all other assays above

CN(N=O)C(=O)N[C@@H]1[C@@H](O)[C@H](O)[C@@H](CO)O[C@@H]1O
inactive: all assays above

CC(C)CCCC(C)CCO (stereo not drawn)
inactive: all assays above

O=c1cccc[nH]1
not listed: [4] | [10]
inactive: all other assays above

Cc1cc(=O)[nH]c(C(C)C)n1
inactive: all assays above

O=C(Cl)C(F)(F)C(F)(F)C(F)(F)C(F)(F)C(F)(F)C(F)(F)F
active: [4] 60.3 µM
inactive: all other assays above

O=C(Cl)C(F)(F)C(F)(F)C(F)(F)C(F)(F)C(F)(F)C(F)(F)C(F)(F)F
active: [4] 69.5 µM
inactive: all other assays above

O=C1c2ccccc2C(=O)c2c(Cl)cccc21
active: [3] 0.997 µM
inactive: all other assays above

O=C1C=CC(=O)N1c1ccccc1
inactive: all assays above

CCC(=O)OC(C)c1ccccc1 (stereo not drawn)
active: [3] 26.5 µM
inactive: all other assays above

O=c1[nH]cccc1O
inactive: all assays above

CCc1ccc(C)nc1
inactive: all assays above

Oc1ccc(C2(c3ccc(O)c(C4CCCCC4)c3)CCCCC2)cc1C1CCCCC1
active: [1] 8.53 µM | [2] 14.4 µM | [3] 0.175 µM | [6] 7.42 µM | [8] 27 µM | [9] 62.4 µM
inactive: [4] | [5] | [7] | [10]

CCCCCC/C=C/CCCCCCCC(=O)O
inactive: all assays above

O=C1C=CC(=O)N1c1ccc(Cc2ccc(N3C(=O)C=CC3=O)cc2)cc1
active: [2] 33.4 µM | [3] 26.7 µM | [4] 57.2 µM | [7] 48.4 µM
inactive: all other assays above
